Experimental data: publication PMC4336329 (PLoS ONE, 2015)
About 14,000 (4.5%) of roughly 310,000 compounds showed an effect of 50% or more. Effects have a minus sign here. Only a selection was taken, and strong results are over-represented in it overall.

Molecular target: human ether-à-go-go-related gene (hERG) potassium channel (human, UniProt Q12809)
Experiment: primary screen, population patch clamp on CHO cells stably expressing hERG; higher = less effect of the substance
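Also: peak tail current of the secondary pulse compared with the same well before compound.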

human ether-à-go-go-related gene (hERG) potassium channel, sequence (Q12809 whole entry, looked up): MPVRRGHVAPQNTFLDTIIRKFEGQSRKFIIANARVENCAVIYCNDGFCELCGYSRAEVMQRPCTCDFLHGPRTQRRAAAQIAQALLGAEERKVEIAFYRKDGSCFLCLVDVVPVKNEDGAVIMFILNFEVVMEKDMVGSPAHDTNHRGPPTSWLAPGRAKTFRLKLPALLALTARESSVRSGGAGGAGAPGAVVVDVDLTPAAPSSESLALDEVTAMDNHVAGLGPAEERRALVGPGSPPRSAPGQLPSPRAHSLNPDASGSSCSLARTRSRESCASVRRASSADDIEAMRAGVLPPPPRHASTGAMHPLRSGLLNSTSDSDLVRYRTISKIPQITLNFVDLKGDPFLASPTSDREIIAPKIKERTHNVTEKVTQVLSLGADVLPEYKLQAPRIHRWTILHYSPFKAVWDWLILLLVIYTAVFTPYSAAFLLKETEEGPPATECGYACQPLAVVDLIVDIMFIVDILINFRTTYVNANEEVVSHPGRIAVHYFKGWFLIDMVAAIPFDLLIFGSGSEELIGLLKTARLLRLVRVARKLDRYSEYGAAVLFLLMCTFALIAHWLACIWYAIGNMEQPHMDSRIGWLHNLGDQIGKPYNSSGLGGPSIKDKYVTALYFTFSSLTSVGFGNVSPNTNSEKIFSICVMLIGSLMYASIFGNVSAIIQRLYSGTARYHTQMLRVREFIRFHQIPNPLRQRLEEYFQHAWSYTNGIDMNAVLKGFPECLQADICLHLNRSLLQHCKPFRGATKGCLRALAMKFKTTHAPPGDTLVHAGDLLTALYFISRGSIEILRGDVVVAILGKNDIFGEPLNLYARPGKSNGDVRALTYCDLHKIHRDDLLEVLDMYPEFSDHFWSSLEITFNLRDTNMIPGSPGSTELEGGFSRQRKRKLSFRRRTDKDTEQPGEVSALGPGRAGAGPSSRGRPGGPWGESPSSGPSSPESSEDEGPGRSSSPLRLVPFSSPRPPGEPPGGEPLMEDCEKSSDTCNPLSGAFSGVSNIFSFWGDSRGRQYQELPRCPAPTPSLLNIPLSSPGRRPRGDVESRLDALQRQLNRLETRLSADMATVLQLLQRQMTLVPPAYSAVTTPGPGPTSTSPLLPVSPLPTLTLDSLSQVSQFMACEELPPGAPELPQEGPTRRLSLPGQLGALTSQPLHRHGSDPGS

Compound | hERG current change (%, negative = inhibition) at 10uM [%]
COc1ccccc1NC(=O)/C(=C\c1cccnc1)NC(=O)c1ccccc1 | -65.5
CC(=O)NC1(c2cccc(F)c2)CCN(CC(=O)NC(C)C)CC1 | 9.55
COc1ccc2cc(CN(Cc3cccs3)Cc3nnnn3Cc3ccccc3)c(=O)[nH]c2c1 | -11.3
C=CCNC(=S)NNC(=O)c1ccncc1 | 1.85
Cc1ccc(Cn2c(=O)n(-c3ccccc3)c(=O)c3ccc(C(=O)NCc4ccco4)cc32)cc1 | -10.1
CN(Cc1ccccc1)C(=O)COC(=O)c1ccc(S(=O)(=O)N(C)C)cc1 | -2.9
O=NN1CCN(c2ccncc2S(=O)(=O)N2CCCCC2)CC1 | 10.6
COc1ccc(-c2nc3ccccc3c(=O)n2CCOc2ccccc2C)cc1 | 21
Cc1cc(=O)oc2cc(Oc3ccc(C(N)=O)cc3[N+](=O)[O-])ccc12 | -20.7
COc1ccc(N2C(=O)CC(N3CCN(S(=O)(=O)c4cc(C)ccc4C)CC3)C2=O)cc1 (centres unmarked) | -6.8
COCCN1C=C2C(=O)C(C)(OC(=O)CCc3ccccc3)C(=O)C=C2C=C1c1ccc(C#N)cc1 (centres unmarked) | -72.4
Cc1ccccc1NC(=O)c1c(C)[nH]c(=S)c(C#N)c1-c1ccc(Cl)cc1 | 21.1
O=C(NC1CCN(c2ncccn2)CC1)c1ccccc1F | 18.6
O=C(CSc1nc2ccccc2c(=O)[nH]1)Nc1ccccc1C(F)(F)F | -2.68
COc1ccc(C(=O)NCC(=O)N2CC=C(c3ccccc3)CC2)cc1OC | -37.9
Cc1nc2sc(C(c3cccs3)N3CCN(c4ccccc4)CC3)c(O)n2n1 (centres unmarked) | -9.85
COc1ccc(CN2CCN(Cc3ccccc3)C(CCO)C2)cc1OC (centres unmarked) | -30.7
COc1ccc(OCC(O)CN(C2CCCCC2)C2CCCCC2)cc1.Cl (centres unmarked) | -59.5
Cc1c(C(=O)N2CCN(CCc3ccccn3)CC2)oc2ccc(F)cc12 | -72.1
O=C(c1ccc2c(c1)OCO2)N1CCc2ccccc21 | -2.34
O=c1[nH]c(SCc2ccc(Cl)cc2)nc2ccsc12 | -67
COc1ccccc1NC(=O)C1CCCCN1S(=O)(=O)c1ccc(F)cc1 (centres unmarked) | -27.9

Compound | hERG current change (%, negative = inhibition) at 10uM [%]
COc1ccc(C(c2nnnn2C(C)(C)C)N2CCN(C(=O)c3ccco3)CC2)cc1 (centres unmarked) | -37.4
C/C(=N\NC(=O)c1ccccc1O)C1C(=O)c2ccccc2C1=O | -0.25
Clc1ccc2c(N3CCCC3)ccnc2c1 | -65.2
O=S(=O)(c1ccc(Cl)cc1)c1nc(-c2ccco2)oc1N1CCCCC1 | -7.91
Cc1cc(C(=O)NCC(=O)OCC(=O)Nc2ccc(OC(F)F)cc2)ccc1[N+](=O)[O-] | -67.8
COc1ccc(-c2noc(CN(C(=O)c3c(-c4ccccc4Cl)noc3C)C(C)C)n2)cc1 | 14.8
COc1ccc(C2CC(c3ccccc3)Nc3nc(N)nn32)cc1 (centres unmarked) | -25
COc1ccc(Br)cc1CN(C)C(=O)Cc1ccc(S(=O)(=O)N2CCOCC2)s1 | -70.4
COCCn1nnnc1C(C(C)C)N(Cc1cccnc1)Cc1cc2cc(OC)ccc2[nH]c1=O (centres unmarked) | -29.3
COc1ccc2cc(C(c3nnnn3C3CCCC3)N3CCCCCC3)c3nnnn3c2c1 (centres unmarked) | 15.9
O=C(O)CNC(=O)/C(=C\c1cccc([N+](=O)[O-])c1)NC(=O)c1ccco1 | 15.7
Cc1oc2c(c1C(=O)NCc1cccnc1)C(=O)c1ccccc1C2=O | -47
O=C1CC(c2ccc(F)cc2)CC(O)=C1C=NCCN1CCNCC1 (centres unmarked) | 6.09
CCOC(=O)N1CCC(N2CCCC(CO)(Cc3cccc(OC)c3)C2)CC1 (centres unmarked) | -51.7
O=C(c1ccco1)N1CCN(C(=O)c2cc(-c3ccccc3F)no2)CC1 | -15.8
COc1ccc(NC(=O)C23CC4CC(C2)CC(n2cnc(Br)n2)(C4)C3)cc1OC | -2.41
O=C(Nc1ccc(C(F)(F)F)cc1)C1CCN(c2cnccn2)CC1 | -12.5
CC(=O)Nc1ccc(S(=O)(=O)NC2(C(F)(F)F)NC(=O)N(C3CCCCC3)C2=O)cc1 (centres unmarked) | 2.87
CCN(CCCNC(=O)COc1cc(=O)n(CC)c2ccccc12)Cc1ccccc1 | -19.8
Cc1cc(C)cc(OCC(=O)O/N=C(\N)c2ccccc2Cl)c1 | -13.6
COc1ccc(CCN(C)Cc2c(O)ccc3ccccc23)cc1OC | -74
Cc1ccc2nc(SCC(=O)NC3CCCCC3)nc(=O)n2c1 | -14.5

Compound | hERG current change (%, negative = inhibition) at 10uM [%]
Cc1nc2ccc(NC(=O)Cc3cccc(F)c3)cc2s1 | 2.56
c1ccc(-n2cc(CN3CCCC3)c(-c3ccc4c(c3)OCO4)n2)cc1 | -73
CN1C(C(=O)NCC2CC2)CC2Cn3c(nc4cc5ccccc5cc43)C21 (centres unmarked) | -21.2
COc1ccc(CC(=O)N2CCN(c3ccccc3)CC2)cc1OC | 18.4
CCNC(=S)N1CCN(CCN=CC2=C(O)CC(c3ccco3)CC2=O)CC1 (centres unmarked) | 0.166
Cc1ccc(NC(=O)CSc2nnc(CNC(=O)c3c(F)cccc3Cl)o2)cc1 | 3.28
CCN(CC)c1ccc(C(=O)OCC(=O)Nc2cccc(S(=O)(=O)NC3=NCCCCC3)c2)cc1 | 7.02
COC(=O)c1ccc(OCC(O)CN(CC(C)C)CC(C)C)cc1 (centres unmarked) | -4.37
CCOC(=O)Cc1nn(C(C)C)c(=O)c2ccccc12 | 26.6
Cc1nc(Nc2cccc(C(C)O)c2)c2nnn(Cc3ccc(F)cc3)c2n1 (centres unmarked) | 5.08
O=c1cc(CO)occ1OCc1c(F)cccc1Cl | 9.21
O=C(NCC(=O)N1CCOCC1)OCc1ccccc1 | -30.8
O=C(COc1ccc(F)cc1)N(Cc1cccs1)C1CCS(=O)(=O)C1 (centres unmarked) | -33.4
COc1cccc2sc(N(CCCN(C)C)C(=O)C(c3ccccc3)c3ccccc3)nc12.Cl | -72.7
CCc1ccccc1NC(=O)C(Cc1cccc(OC)c1OC)c1nn[nH]n1 (centres unmarked) | 7.41
COc1ccc(C2CC(c3ccccc3)Nc3nc(NC(=O)c4ccco4)nn32)cc1 (centres unmarked) | -64.4
COc1ccc(-n2nc(C(=O)N3CCC(C#N)CC3)c3c4ccccc4n(C)c3c2=O)cc1 | -55.5
CCC[N+](CC#Cc1ccccc1)(CCC)CC(=O)OC | 9.58
CN(CC(=O)Nc1c(Cl)cccc1Cl)C(=O)CC1OC(=O)c2ccccc21 (centres unmarked) | -2.8
CCOC(=O)N1CCN(Cc2nc3cc(NC(=O)c4cccs4)ccc3n2CC)CC1 | -55.3
Cn1c(O)c(C=NC2CCN(Cc3ccccc3)CC2)c(=O)n(C)c1=O | -20.4
O=c1[nH]c(=O)n(C2CCCCCC2)c(O)c1C=NCc1cccnc1 | -9.79

Compound | hERG current change (%, negative = inhibition) at 10uM [%]
CCN1CCN(c2nnc(-c3ccc(F)cc3)c3ccccc23)CC1 | -48.4
COc1cc(/C=N/NC(=O)c2ccncc2)ccc1OCc1cnc(Cl)s1 | 2.43
Cc1ccc(S(=O)(=O)C2(C(=O)N3CCCCCC3)CC2)cc1 | -11.6
CC(C)c1ccc(-c2csc(NC(=O)c3cccs3)c2C(=O)O)cc1 | 18.3
CCOC(=O)C1(CCCc2ccccc2)CCN(C(=O)COC)CC1 | -25.9
COCCN(C(=S)Nc1ccc(C(C)C)cc1)C(C)c1cccs1 (centres unmarked) | 8.26
COCC1CCN(Cc2cn(Cc3ccccc3)nc2-c2cc3ccccc3o2)CC1 | -76.6
Cc1ccc(OC(C)C(=O)Nc2ccccc2C(=O)N2CCN(C)CC2)cc1 (centres unmarked) | -5.11
CCn1c(CNC(=O)C2CCCCC2)cc2cc(C)ccc21 | 28
Fc1ccc(NC(=S)Nc2ccccc2OC(F)F)cc1Cl | 9.18
CCOC(=O)c1cc(C)sc1NC(=O)CN1CCN(C(=O)c2ccco2)CC1 | -72.8
O=C(NCc1ccccc1)C(c1ccc(F)cc1)N(Cc1ccco1)C(=O)c1ccccn1 (centres unmarked) | -24.4
O=C(Cn1cccc1C(=O)c1ccccc1)NCCN1CCCCCC1 | -35.3
Cc1ccccc1Nc1nc(N)nc(COC(=O)CCS(=O)(=O)c2ccccc2)n1 | -14.4
CN(C)S(=O)(=O)c1cccc(C(=O)NCC(=O)NC2CCN(Cc3ccccc3)CC2)c1 | 3.32
CC(C)CN1CCN(Cc2nc3ccccc3s2)CC1CCO (centres unmarked) | -56.8
O=C(c1ccc([N+](=O)[O-])cc1)N1CCSC1c1ccccc1 (centres unmarked) | -39.3
COc1cccc(-n2cnc3c(sc4nc(N5CCOCC5)c5c(c43)CCCC5)c2=O)c1 | 5.92
CS(=O)(=O)N1CCC(C(=O)c2cccc(Cl)c2)CC1 | -0.907
O=C(Cc1ccc(Cl)cc1)N1CCN(c2ccccc2)CC1 | -12.2
